Compounds without any hit were thinned out: in the full panel of roughly 83,000, 20% have a hit.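 Growth was measured after 48 h exposure to one concentration of compound in 96-well plates. Values under 10 count as active.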 Unmarked numbers belong to inactive results. The source made the active and inactive calls.

Common to all, as to experiment: NCI-60 one-dose screen, 48 h (100 = growth as untreated, 0 = no growth, -100 = all killed)
Holding throughout (settings): 10 µM unless noted

Test [1] has as its system SR leukemia.
The subject of test [2] is RPMI-8226 leukemia.
Test [3] relates to OVCAR-8 ovarian.
In test [4] the test system is OVCAR-5 ovarian.
The subject of test [5] is OVCAR-4 ovarian.
In test [6] the test system is SK-OV-3 ovarian.
Test [7] deals with IGROV1 ovarian.
The subject of test [8] is OVCAR-3 ovarian.
Test [9] has as its system HS 578T breast.
Test [10] concerns NCI/ADR-RES ovarian.
Test [11] relates to T-47D breast.
For test [12], the system named is BT-549 breast.
Test [13] relates to MDA-MB-435 melanoma.
Test [14] has as its system SW-620 colon.
For test [15], the system named is MCF7 breast.
For test [16], the system named is HCT-116 colon.
Test [17] has as its system HCC-2998 colon.
In test [18] the test system is KM12 colon.

With `CN(C)C/C=C/C(=O)Nc1cc2c(Nc3ccc(F)c(Cl)c3F)ncnc2cc1OCCOC(F)F`, the growth in test [1] was 14.8%; in test [2], 11.4%; in test [3], 26.6%; in test [4], 26.6%; in test [5] it was 16%; in test [6], 0.142% (active). Moreover, the growth is -15.6% (active) in test [7]; -15.4% (active) in test [8]; -19.2% (active) in test [9]; 20.1% in test [10]; -1.23% (active) in test [11]; 5.73% (active) in test [12]. The growth is 5.61% (active) in [13]; 3.09% (active) in [14]; 20% in test [15]; 2.2% (active) in [16]; 41.1% in test [17]; 44.6% in [18].

With `O=C1Nc2cc(Cl)ccc2/C1=C/c1ccc(N2CCOCC2)s1`, the growth in test [1] is 97%; in test [2] it was 85.7%; in [3] it was 98.2%; in test [4], 94.4%; in [5] it was 99.1%; in test [6] it was 113%. Besides, the growth in test [7] is 45.3%; in test [8], 115%; in test [9] it was 129%; in test [10], 99.8%; in [11], 84%; in [12] it was 109%. The growth in [13] is 102%; in test [14], 102%; in test [15], 86.7%; in [16], 96.6%; in test [17] it was 114%; in test [18], 105%.

On to `Cn1c(C(N)=O)cc2c1-c1nc(NC3CCCCC3)ncc1CCC2`, for which the growth is 92.5% in test [1]; 93.5% in test [2]; 88.1% in test [3]; 64.6% in test [4]; 93.4% in test [5]; 91.3% in [6]. Besides, the growth is 113% in test [7]; 97.1% in test [8]; 58.5% in test [9]; 91.5% in test [10]; 105% in test [11]; 80.7% in [12]. In addition, the growth is 96.5% in test [13]; 89.7% in test [14]; 90.6% in [15]; 88.1% in test [16]; 97.5% in [17]; 104% in [18].

With `O=C(NNC(=S)Nc1ccccc1)c1ccccn1`, the growth in [1] is 9.67% (active); in [2], 37.6%; in test [3] it was 23.2%; in [4], 51.3%; in test [5] it was 20.1%; in test [6], 33.5%. For the same compound, the growth in test [7] is 21.2%; in test [8], 33.6%; in test [9], 65.8%; in [10] it was 24.7%; in [11], 53.2%; in test [12] it was 55.1%. In addition, the growth was 48.4% in test [13]; 42.1% in test [14]; 27.2% in test [15]; 26.7% in test [16]; 40.6% in test [17]; 32.1% in test [18].

As for `O=C(CN1CCOCC1)Nc1ccc(-c2nc3ccccc3s2)cc1`, the growth in test [1] is 102%; in test [2] it was 94%; in test [3], 102%; in [4], 93.4%; in [5], 101%; in test [6] it was 121%. The growth is 106% in test [7]; 96.3% in [8]; 110% in [9]; 105% in [10]; 93.3% in test [11]; 104% in test [12]. Moreover, the growth in test [13] is 108%; in test [14], 108%; in [15], 48.8%; in [16], 96.1%; in test [17], 88%; in [18] it was 107%.

As to `CN(C)C/C=C/C(=O)Nc1cc2c(Nc3cccc(Cl)c3F)ncnc2cc1OCCOC(F)F`, the growth in test [1] was 51.6%; in test [2] it was 58.6%; in test [3] it was 34.7%; in [4], 29.7%; in test [5] it was 27.9%; in test [6] it was -0.955% (active). Moreover, the growth in test [7] was -21.7% (active); in test [8], 23.9%; in [9] it was 11.2%; in test [10], 32.9%; in test [11], -4.28% (active); in [12], 41%. Further, the growth is 15.4% in test [13]; 31% in [14]; 35.1% in test [15]; 25.7% in test [16]; 68.3% in [17]; 80.7% in test [18].

Regarding `COC(=O)CC/C(C)=N\Nc1ccc([N+](=O)[O-])cc1`, the growth is 34.6% in test [1]; 51.8% in test [2]; 59.1% in [3]; 79.4% in test [4]; 76.3% in test [5]; 62.5% in test [6]. Further, the growth was 74.2% in test [7]; 88.3% in test [8]; 81.7% in test [9]; 78% in test [10]; 42% in test [11]; 89.1% in test [12]. The growth in [13] is 31.7%; in test [14], 54.4%; in [15], 77.1%; in test [16], 54.1%; in test [17] it was 66.1%; in [18], 24.3%.

Regarding `C=C1C(=O)O[C@H]2[C@H]1CC/C(Cn1cc(-c3ccc(N)cc3)nn1)=C\CC[C@@]1(C)O[C@@H]21`, the growth is 7.69% (active) in test [1]; -8.22% (active) in test [2]; -5.97% (active) in test [3]; 38.4% in [4]; 13.6% in test [5]; 83.8% in test [6]. For the same compound, the growth is 18.4% in test [7]; -30.7% (active) in test [8]; 62.4% in [9]; 69.8% in test [10]; -40.4% (active) in test [11]; -43.3% (active) in test [12]. The growth in [13] is -7.57% (active); in test [14], -44.8% (active); in test [15], 2.62% (active); in [16], -56% (active); in test [17], 50.8%; in [18], 51.5%.

For the origin of these results see PubChem BioAssay (NCI).
